YopH inh = YopH tyrosine phosphatase inhibitors, primary screen, biochemical, fluorescence Ex485/Em525 | inhibition, % (test concentration not listed) | actives 0.16% (n = 140,000) | YopH tyrosine phosphatase [Yersinia enterocolitica] | AID 898, 2007; in the data active = inhibition above about 50%
Mtb RmlCD inh = M. tuberculosis RmlC/RmlD coupled enzyme inhibitors, primary screen, biochemical, compound mixtures, 384-well, from 1536-well plates. inhibition, % at 3.6 µM. RmlC+RmlD coupled enzyme assay, percent inhibition; primary screen in compound mixtures. AID 1533, 2009. actives 0.03% (n = 160,000); in the data active = inhibition mostly above about 34%, no sharp cut-off
Target sequence (P9WH09 whole entry, looked up): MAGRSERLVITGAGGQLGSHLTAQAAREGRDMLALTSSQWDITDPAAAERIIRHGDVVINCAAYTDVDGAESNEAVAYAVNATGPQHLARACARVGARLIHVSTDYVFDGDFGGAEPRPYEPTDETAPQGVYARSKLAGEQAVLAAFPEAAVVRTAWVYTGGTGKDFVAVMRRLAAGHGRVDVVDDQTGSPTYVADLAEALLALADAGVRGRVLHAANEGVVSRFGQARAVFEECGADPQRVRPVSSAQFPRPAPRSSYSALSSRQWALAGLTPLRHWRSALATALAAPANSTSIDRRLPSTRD
Target sequence (P9WH11 whole entry, looked up): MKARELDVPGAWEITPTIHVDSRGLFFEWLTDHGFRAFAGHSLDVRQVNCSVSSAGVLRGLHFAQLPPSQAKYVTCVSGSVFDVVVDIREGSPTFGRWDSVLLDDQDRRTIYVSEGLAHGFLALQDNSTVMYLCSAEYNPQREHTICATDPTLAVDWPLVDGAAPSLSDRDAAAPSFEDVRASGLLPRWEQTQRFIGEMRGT
A number is an active result; i = inactive; nt = not tested or not shown. The sample as a whole holds a higher share of hits than the screen did.

SMILES | YopH inh | Mtb RmlCD inh
COc1ccc(Oc2c(C)oc3c(CN4CCOCC4)c(O)ccc3c2=O)cc1 | i | i
COc1ccc(N2CC(C(=O)N/N=C/c3cc([N+](=O)[O-])ccc3O)CC2=O)cc1 (configuration not stated) | nt | i
Cc1ccc(S(=O)(=O)Nc2c(C)n(C)n(-c3ccccc3)c2=O)cc1C(=O)OCC(=O)N1CCCC(C)C1 (configuration not stated) | nt | i
CCOC(=O)N1CCN(C(=O)Cn2c(C)cc3ccccc3c2=O)CC1 | 55 | i
CCN(CC)c1ccc(S(=O)(=O)N2CCOCC2)cc1NC(=O)CN1CCc2ccccc2C1 | nt | i
O=C(/C=C/c1ccc(O)cc1)c1ccc(NC2=C(N3CCCCC3)C(=O)c3ccccc3C2=O)cc1 | 93 | i
CCOC(=O)/C(C)=N/NC(=O)c1ccc([N+](=O)[O-])cc1 | nt | i
CCCCn1c(N)c(Sc2ccccc2)c(=O)[nH]c1=O | i | i
CC1CN(c2ccc([N+](=O)[O-])c(NCCOc3ccccc3)c2)CCN1 (configuration not stated) | nt | i
Cc1ccc(C(c2sc3nc(C)nn3c2O)N2CCOCC2)cc1 (configuration not stated) | 64 | i
COC1=C(N)C(=O)c2nc(-c3nc(C(=O)O)c(C)c(-c4ccc(OC)c(OC)c4O)c3N)ccc2C1=O | 101 | nt
N#CC(C#N)=c1ccc2c(c1)NC1(CCCCC1)N=2 | 92 | nt
COc1ccccc1N1C(C)=CC(=C(C#N)c2nc3ccccc3s2)C=C1C | 70 | i
COc1ccc(-c2cc3nc4n(c(=O)c3s2)CCC4)cc1 | i | 77
COc1cc(CCC(C)=O)ccc1OC(=O)c1c(F)cccc1Cl | nt | i
CC(C)=C(C#N)c1nc2ccccc2s1 | i | nt
CC(=O)Nc1ccc(Nc2cc(C(C)C)nc3c(-c4ccccc4)c(C)nn23)cc1 | nt | i
O=C(CCCn1c(=O)[nH]c2ccc(Br)cc2c1=O)NCc1ccc(Cl)cc1 | nt | i
CCOc1ccc(C(=S)N2CCOCC2)cc1OC | 50 | nt
O=C(O)/C=C/c1ccc(OCc2cccc(F)c2)cc1 | nt | i
CCOC(=O)CCC(=O)Nc1ccc([N+](=O)[O-])cc1C | nt | i
CCCC(=O)Nc1cc(OC)c(OC)cc1C(=O)O | i | i
COc1ccccc1NC(=O)N1CCCC1 | nt | i
CC(=O)N(C)C1=C(N2CCOCC2)C(=O)c2ccccc2C1=O | i | nt
CCOC(=O)CC(=O)CSc1nc(CC)c(C)cc1C#N | nt | 36
SMILES | YopH inh | Mtb RmlCD inh
COc1ccc(N2CCN(C(=S)NC(C)c3ccccc3)CC2)cc1 (configuration not stated) | nt | i
COc1ccc(NS(=O)(=O)c2cn(C)c(=O)n(C)c2=O)cc1 | nt | i
Cc1ccc(CC(=O)NC2CCSC2=O)cc1 (configuration not stated) | nt | i
O=C(O)c1ccccc1SCC(=O)N1CCCCC1 | i | i
O=C1CS/C(=N/N=C\c2ccn[nH]2)N1 | nt | i
CCOC(=O)c1c2c(n(C)c1C)C(=O)C(=O)c1ccc(Br)cc1-2 | 88 | nt
O=C1c2ccccc2C(=O)c2c1cccc2-n1nnc2ccccc21 | nt | i
Cc1oc2c(c1C(=O)c1ccc(Cl)cc1)C(=O)C(=O)c1ccccc1-2 | i | i
CN1CCCNc2nc3ccccc3nc21 | nt | i
NC(=O)C1CCN(Cc2nc3cc(C(F)(F)F)ccc3c(=O)[nH]2)CC1 | nt | i
O=C(/C=C/c1ccc(O)cc1)c1ccccc1 | nt | i
Cn1nc(-c2ccc(Cl)cc2)nc2c(=O)n(C)c(=O)nc1-2 | 101 | nt
COc1ccc(NC2=C(NCCO)C(=O)c3ccccc3C2=O)cc1 | 78 | i
CCOC(=O)C1=C(C)N[C@@]2(O)c3ccccc3C(=O)[C@@]12O | i | i
CC1(C)CC(/C=C/c2ccccc2)=Nc2ccccc2N1 | nt | i
CN(C)/C=C(\C=O)c1ccc(Cl)cc1Cl | nt | i
O=C(O[C@@H]1OC2COC(=O)c3cc(O)c(O)c(O)c3-c3c(cc(O)c(O)c3O)C(=O)O[C@@H]([C@H]1O)[C@@H]2O)c1cc(O)c(O)c(O)c1 | 54 | nt
Cc1nc2sc(C(c3ccc(F)cc3)N3CCOCC3)c(O)n2n1 (configuration not stated) | i | nt
Cc1ccc(C(=O)c2c(C)oc3c2C(=O)C(=O)c2ccccc2-3)cc1 | 69 | nt
Cc1cc(C)n(CC(=O)N2c3ccccc3Sc3ccccc32)n1 | i | nt
Cc1c(CN(C)C)c2c(n1C)C(=O)c1ccc(Br)cc1-2 | i | i
O=C1CC(Cc2ccccc2)C(=O)N1c1ccccn1 (configuration not stated) | nt | i
O=C1C(N2CCOCC2)=C(n2nnc3ccccc32)C(=O)c2ccccc21 | 69 | nt
O=C1C(Nc2ccccc2)=C(N2CCCCC2)C(=O)c2ccccc21 | 98 | i

Assay outcomes from PubChem.
